Data published in PubChem BioAssay (EPA / NIEHS).
Where “and” joins values, the source holds several entries; their conditions need not be identical. Equal entries are not always repeated. Results filed as inconclusive are left out. More than one record can exist for a structure, and the calls need not agree. Calls of active or inactive are those of the source. How the source made its calls, unless noted: active means hit-call score of the fitted dose curve at least 0.9, where 1 is the maximum; inconclusive means response in the unintended direction; inactive means score below 0.9.

What was measured:
[1] = molecular target: Nuclear receptor subfamily 1 group I member 2 (Mus musculus) (UniProt O54915); assay: ATG_mPXR_XSP2: Attagene TRANS-FACTORIAL Multi-Species (XSP1) HepG2 Assay for mouse Pregnane X Receptor (PXR) (AID 2283831)
Chain of Nuclear receptor subfamily 1 group I member 2 (Mus musculus) (O54915 whole entry, looked up, the tested form may be a part): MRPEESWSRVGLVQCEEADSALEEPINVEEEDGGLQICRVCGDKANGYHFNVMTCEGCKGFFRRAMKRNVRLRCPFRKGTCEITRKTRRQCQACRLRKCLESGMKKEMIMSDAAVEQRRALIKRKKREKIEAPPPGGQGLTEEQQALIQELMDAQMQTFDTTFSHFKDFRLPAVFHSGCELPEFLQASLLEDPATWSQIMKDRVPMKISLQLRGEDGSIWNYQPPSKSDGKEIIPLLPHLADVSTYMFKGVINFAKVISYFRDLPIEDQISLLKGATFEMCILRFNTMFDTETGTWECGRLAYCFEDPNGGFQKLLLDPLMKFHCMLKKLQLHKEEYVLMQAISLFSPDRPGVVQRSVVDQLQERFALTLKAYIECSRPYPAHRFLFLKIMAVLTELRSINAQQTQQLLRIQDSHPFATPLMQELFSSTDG
Procedure, shortened: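 HepG2 cells transiently transfected with GAL4-UAS reporter units expressing chimeric NR-GAL4 proteins; reporter mRNA measured 24 h after dosing by RT-PCR with 6-FAM labelling and capillary electrophoresis, gain of signal relative to DMSO.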

[2] = molecular target: zebrafish Thyroid Hormone Receptor alpha (TRa), thraa (gene 30670) (UniProt Q98867); assay: ATG_zfTRa_XSP2: Attagene TRANS-FACTORIAL Multi-Species (XSP1) HepG2 Assay for zebrafish Thyroid Hormone Receptor alpha (TRa) (AID 2283832);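 further: actives raise zebrafish TRa-Gal4 reporter transcript above DMSO baseline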
Chain of zebrafish Thyroid Hormone Receptor alpha (TRa), thraa (gene 30670) (Q98867 whole entry, looked up, the tested form may be a part): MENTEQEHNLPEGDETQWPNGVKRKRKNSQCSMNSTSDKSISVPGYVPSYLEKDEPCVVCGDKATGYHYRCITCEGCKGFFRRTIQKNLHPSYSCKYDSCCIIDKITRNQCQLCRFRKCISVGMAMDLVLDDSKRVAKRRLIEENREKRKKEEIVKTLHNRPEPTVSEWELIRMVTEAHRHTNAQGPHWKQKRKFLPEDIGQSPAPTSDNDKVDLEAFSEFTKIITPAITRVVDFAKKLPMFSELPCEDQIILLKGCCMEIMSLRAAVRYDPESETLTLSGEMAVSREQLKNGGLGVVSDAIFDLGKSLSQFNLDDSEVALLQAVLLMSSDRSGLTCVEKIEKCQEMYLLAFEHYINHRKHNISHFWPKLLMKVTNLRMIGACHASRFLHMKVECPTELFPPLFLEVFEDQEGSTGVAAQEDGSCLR
Description: ATG_XSP2_multi-species_TRANS is a cell-based, multiplexed assay created by modifying the existing Attagene TRANS-FACTORIAL system to include a panel of nuclear receptors from some or all the following species: human (Homo sapiens), mouse (Mus musculus), frog (Xenopus laevis), zebrafish (Danio rerio), chicken (Gallus gallus), and turtle (Chrysemys picta). The ECOTOX-FACTORIAL format uses HepG2, a human liver cell line, with measurements taken at 24 hours after chemical dosing in a 24-well plate. Xsp2 included 3 nM 6-alpha-fluorotestosterone and 1.5 nM norgestrel to stimulate the androgen receptor.ATG_zfTRa_XSP2 is one of 29 assay components measured or calculated from the ATG_XSP2_multi-species_TRANS assay. It is designed to make measurements of mRNA induction, a form of inducible reporter, as detected with fluorescence intensity signals by Reverse transcription polymerase chain reaction (RT-PCR) and Capillary electrophoresis technology.The assay endpoint ATG_zfTRa_XSP2 was analyzed in the positive analysis fitting direction relative to DMSO as the negative control and baseline of activity. Using a type of inducible reporter, measures of mRNA for gain-of-signal activity can be used to understand the reporter gene at the transcription factor-level as they relate to the gene TR. Furthermore, this assay endpoint can be referred to as a primary readout, because this assay has produced multiple assay endpoints where this one serves a reporter gene function. To generalize the intended target to other relatable targets, this assay endpoint is annotated to the nuclear receptor intended target family, where the subfamily is non-steroidal.
(§1) Human liver HepG2 cells are transiently transfected with multiple reporter transcription units (MRTUs) in 6-well plates using FuGene 6 reagent (Roche; 3 ml FuGene/1 mg DNA). The MRTU constructs are regulated by a cis-regulating element (promoter). […] A major difference between the CIS and TRANS system is that in CIS activities of endogenous TFs are measured, whereas the TRANS assay evaluates changes in activities of exogenous, chimeric NR-Gal4 proteins. […] At the end of 24 hour incubation, total RNA was isolated using TriZol reagent (Invitrogen). The isolated RNA is then reverse-transcribed using oligo(dT) primer and Mo-MLV reverse transcriptase (Invitrogen) with DNAse I (Ambion) treatment for 30 min. The one-tenth of the produced cDNA was amplified by PCR using Taq DNA polymerase (Invitrogen) and two reporter sequence-specific primers. The PCR products were fluorescently labeled by primer extension with 6-arboxyfluorescein (6-FAM) 5'-labeled reporter sequence-specific primer (2 min at 95 C, 20 s at 68 C and 10 min at 72 C) and these products were digested with 5U of HpaI (New England Biolabs) for 2h at 37 C. The fragments were purified using Qiaquick PCR columns (Qiagen), analyzed on an ABI 3130xL genetic analyzer (Applied Biosystems) with peak positions identified by using a set of X-rhodamine (ROX)-labeled MapMarker1000 molecular weight standards (BioVentures). The raw capillary electrophoresis data was processed using Attagraph software (Attagene).

[3] = test system: zebrafish Peroxisome Proliferator-activated Receptor gamma (PPARg), gene 557037; assay: ATG_zfPPARg_XSP2: Attagene TRANS-FACTORIAL Multi-Species (XSP2) HepG2 Assay for zebrafish Peroxisome Proliferator-activated Receptor gamma (PPARg) (AID 2283833);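 further: actives increase reporter signal over DMSO so AC50 reflects activation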
Procedure, shortened: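 HepG2 cells transiently transfected with GAL4-UAS reporter units expressing a zebrafish PPARg–GAL4 chimera; compound exposure 24 h. Reporter mRNA quantified by RT-PCR with fluorescent labelling and capillary electrophoresis; gain of signal fitted relative to DMSO baseline.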

[4] = test system: turtle Thyroid Hormone Receptor, alpha (TRa), gene 101949057; assay: ATG_trTRa_XSP2: Attagene TRANS-FACTORIAL Multi-Species (XSP1) HepG2 Assay for turtle Thyroid Hormone Receptor, alpha (TRa) (AID 2283834);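 further: hits raise reporter mRNA over the DMSO baseline so AC50 marks activators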
Procedure, shortened: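 HepG2 cells transiently transfected with multiplexed GAL4-UAS reporter units expressing chimeric NR-Gal4 proteins were dosed for 24 hours. Reporter mRNA was quantified by RT-PCR with 6-FAM labelling and capillary electrophoresis, gain of signal scored against DMSO.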

[5] = ATG_M_61_XSP2: Attagene TRANS-FACTORIAL Multi-Species (XSP2) HepG2 Assay for M61 Transcription Factor (Internal Marker) (AID 2283835; active means hit-call score of the fitted dose curve at least 0.9, where 1 is the maximum; inactive means score below 0.9;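 further: active means a rise in signal above the DMSO baseline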)
Description: ATG_XSP2_multi-species_TRANS is a cell-based, multiplexed assay created by modifying the existing Attagene TRANS-FACTORIAL system to include a panel of nuclear receptors from some or all the following species: human (Homo sapiens), mouse (Mus musculus), frog (Xenopus laevis), zebrafish (Danio rerio), chicken (Gallus gallus), and turtle (Chrysemys picta). The ECOTOX-FACTORIAL format uses HepG2, a human liver cell line, with measurements taken at 24 hours after chemical dosing in a 24-well plate. Xsp2 included 3 nM 6-alpha-fluorotestosterone and 1.5 nM norgestrel to stimulate the androgen receptor.ATG_M_61_XSP2 is one of 29 assay components measured or calculated from the ATG_XSP2_multi-species_TRANS assay. It is designed to make measurements of mRNA induction, a form of inducible reporter, as detected with fluorescence intensity signals by Reverse transcription polymerase chain reaction (RT-PCR) and Capillary electrophoresis technology.This assay endpoint, ATG_M_61_XSP2, was analyzed in the positive analysis fitting direction relative to DMSO as the negative control and baseline of activity. Using a type of inducible reporter, measures of mRNA for gain-of-signal activity can be used to understand the background control at the transcription factor-level as they relate to the gene. Furthermore, this assay endpoint can be referred to as a secondary readout, because this assay has produced multiple assay endpoints where this one serves a background control function. To generalize the intended target to other relatable targets, this assay endpoint is annotated to the background measurement intended target family, where the subfamily is internal marker.
as §1

[6] = molecular target: zebrafish Thyroid Hormone Receptor beta (TRb), thrb (gene 30607) (UniProt Q9PVE4); assay: ATG_zfTRb_XSP2: Attagene TRANS-FACTORIAL Multi-Species (XSP1) HepG2 Assay for zebrafish Thyroid Hormone Receptor beta (TRb) (AID 2283836)
Chain of zebrafish Thyroid Hormone Receptor beta (TRb), thrb (gene 30607) (Q9PVE4 whole entry, looked up): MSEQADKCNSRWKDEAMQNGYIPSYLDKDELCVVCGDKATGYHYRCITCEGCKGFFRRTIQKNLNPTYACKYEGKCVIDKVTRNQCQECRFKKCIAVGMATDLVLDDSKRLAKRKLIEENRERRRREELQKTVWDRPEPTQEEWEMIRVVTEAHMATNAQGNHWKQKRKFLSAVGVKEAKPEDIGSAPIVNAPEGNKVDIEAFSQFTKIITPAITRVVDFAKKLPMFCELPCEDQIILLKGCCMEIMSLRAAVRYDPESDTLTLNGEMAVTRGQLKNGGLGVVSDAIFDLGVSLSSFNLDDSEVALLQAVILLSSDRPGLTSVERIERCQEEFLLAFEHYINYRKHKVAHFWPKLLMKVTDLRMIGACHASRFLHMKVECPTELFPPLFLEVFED
Procedure, shortened: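 Transfect HepG2 with multiple reporter transcription units, dose chemical, incubate 24 h. Isolate RNA, reverse-transcribe, amplify and fluorescently label reporter sequences, digest with HpaI, then resolve by capillary electrophoresis. Positive direction fitted against DMSO.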

[7] = ATG_XTT_Cytotoxicity_XSP2: Cytotoxicity Assessment in the Attagene TRANS-FACTORIAL Multi-Species (XSP2) HepG2 Assay (AID 2283837)
Procedure, shortened: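 XTT-based cell number read-out in human HepG2 liver cells carrying transfected reporter units, measured 24 h after chemical dosing. Activity is signal loss versus DMSO baseline.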

[8] = molecular target: human Thyroid hormone Receptor alpha (TRa), THRA (gene 7067) (UniProt P10827); assay: ATG_hTRa_XSP2: Attagene TRANS-FACTORIAL Multi-Species (XSP2) HepG2 Assay for human Thyroid hormone Receptor alpha (TRa) (AID 2283838)
Chain of human Thyroid hormone Receptor alpha (TRa), THRA (gene 7067) (P10827 whole entry, looked up, the tested form may be a part): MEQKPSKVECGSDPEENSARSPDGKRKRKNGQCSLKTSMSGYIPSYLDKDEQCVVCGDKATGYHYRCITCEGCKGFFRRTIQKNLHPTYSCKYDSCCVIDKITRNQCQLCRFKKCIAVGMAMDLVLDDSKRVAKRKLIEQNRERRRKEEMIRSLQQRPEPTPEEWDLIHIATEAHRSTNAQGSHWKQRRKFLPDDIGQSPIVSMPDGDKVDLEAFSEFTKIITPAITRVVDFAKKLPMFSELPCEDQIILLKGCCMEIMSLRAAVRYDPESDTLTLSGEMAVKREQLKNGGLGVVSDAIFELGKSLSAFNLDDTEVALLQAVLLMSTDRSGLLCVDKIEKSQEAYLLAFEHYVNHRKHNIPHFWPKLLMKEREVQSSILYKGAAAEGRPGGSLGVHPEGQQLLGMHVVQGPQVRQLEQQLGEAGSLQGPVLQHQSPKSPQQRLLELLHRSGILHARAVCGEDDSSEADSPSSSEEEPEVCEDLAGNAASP
Procedure, shortened: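 Reporter transcripts were read by RT-PCR with fluorescent primer extension, HpaI digestion and capillary electrophoresis. These came from HepG2 cells carrying multiplexed TRa-Gal4 TRANS constructs, harvested 24 hours after dosing. The medium also held 6-alpha-fluorotestosterone (3 nM) and norgestrel (1.5 nM), and increases were fitted against DMSO.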

[9] = molecular target: frog Thyroid hormone Receptor alpha (TRa), thra-a (gene 397942) (UniProt P15204); assay: ATG_frTRa_XSP2: Attagene TRANS-FACTORIAL Multi-Species (XSP2) HepG2 Assay for frog Thyroid hormone Receptor alpha (TRa) (AID 2283839)
Chain of frog Thyroid hormone Receptor alpha (TRa), thra-a (gene 397942) (P15204 whole entry, looked up, the tested form may be a part): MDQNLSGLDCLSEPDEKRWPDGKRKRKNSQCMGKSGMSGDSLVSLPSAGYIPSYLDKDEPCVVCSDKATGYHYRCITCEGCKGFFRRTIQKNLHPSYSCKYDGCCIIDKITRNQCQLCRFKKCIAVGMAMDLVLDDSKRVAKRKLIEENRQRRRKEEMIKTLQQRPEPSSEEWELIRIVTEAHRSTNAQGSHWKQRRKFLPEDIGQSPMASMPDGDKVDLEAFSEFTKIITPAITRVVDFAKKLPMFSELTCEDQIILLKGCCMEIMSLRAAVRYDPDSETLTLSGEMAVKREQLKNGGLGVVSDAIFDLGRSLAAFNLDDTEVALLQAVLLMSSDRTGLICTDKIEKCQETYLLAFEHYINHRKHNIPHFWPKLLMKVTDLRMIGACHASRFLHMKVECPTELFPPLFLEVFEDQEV
Procedure, shortened: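 HepG2 cells transiently transfected with multiplexed GAL4-UAS reporter units expressing chimeric frog TRα-Gal4; reporter mRNA read 24 h after dosing by RT-PCR, FAM-labelled primer extension, HpaI digest and capillary electrophoresis. Gain of signal fitted versus DMSO.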

[10] = molecular target: human Thyroid hormone Receptor beta (TRb), THRB (gene 7068) (UniProt P10828); assay: ATG_hTRb_XSP2: Attagene TRANS-FACTORIAL Multi-Species (XSP2) HepG2 Assay for human Thyroid hormone Receptor beta (TRb) (AID 2283840);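 further: actives raise reporter mRNA so potency reflects agonist-like gain of signal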
Chain of human Thyroid hormone Receptor beta (TRb), THRB (gene 7068) (P10828 whole entry, looked up, the tested form may be a part): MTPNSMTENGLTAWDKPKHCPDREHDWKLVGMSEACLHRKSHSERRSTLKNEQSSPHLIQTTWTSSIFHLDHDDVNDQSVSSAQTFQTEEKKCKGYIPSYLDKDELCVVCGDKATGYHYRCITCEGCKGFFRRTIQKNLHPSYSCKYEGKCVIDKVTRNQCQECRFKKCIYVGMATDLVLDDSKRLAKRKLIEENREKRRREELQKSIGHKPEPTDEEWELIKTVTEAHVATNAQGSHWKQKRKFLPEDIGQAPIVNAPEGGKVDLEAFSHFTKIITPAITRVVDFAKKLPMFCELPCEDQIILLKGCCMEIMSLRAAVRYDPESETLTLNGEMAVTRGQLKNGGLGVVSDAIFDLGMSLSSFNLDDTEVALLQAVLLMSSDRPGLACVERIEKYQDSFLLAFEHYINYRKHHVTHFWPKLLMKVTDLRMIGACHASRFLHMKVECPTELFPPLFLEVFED
Procedure, shortened: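 HepG2 cells were transiently transfected with GAL4-UAS multiplexed reporter units expressing chimeric NR-Gal4 proteins, dosed 24 h; reporter mRNA was quantified by RT-PCR, fluorescent labeling, HpaI digestion and capillary electrophoresis, fitted for gain of signal versus DMSO.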

Measured: AC50

COc1ccc(C(=O)c2ccccc2)c(O)c1
inactive: [2] | [3] | [4] | [5] | [6] | [7] | [8] | [9] | [10]
active: [1] 26.7 µM

CCCCCCCCCCCCc1ccc(O)cc1
active: [1] 0.259 µM
inactive: [2] | [3] | [4] | [5] | [6] | [10]

Oc1ccccc1Cc1ccccc1O
inactive: [1] | [2] | [3] | [4] | [5] | [6] | [7] | [8] | [9] | [10]
active: [1] 26.3 µM

O=C(O)/C=C/c1ccccc1
inactive: [1] | [3] | [6] | [7] | [8] | [10]

C=C1C[C@H]2[C@@H]3C=C(C)C4=CC(=O)CC[C@]4(C)[C@H]3CC[C@]2(C)[C@@]1(OC(C)=O)C(C)=O
active: [1] 931 nM and 619 nM
inactive: [2] | [3] | [4] | [7] | [8] | [9] | [10]

CC(C)(C)NC(=O)[C@H]1CC[C@H]2[C@@H]3CC[C@H]4NC(=O)C=C[C@]4(C)[C@H]3CC[C@]12C
inactive: [5]
active: [1] 2.09 µM | [4] 25.9 µM

CC(CCC(=O)O)(c1ccc(O)cc1)c1ccc(O)cc1
active: [1] 100 µM
inactive: [1] | [2] | [3] | [4] | [5] | [6] | [7] | [8] | [9] | [10]

N#Cc1ccc(C2CCCc3cncn32)cc1 (centres undefined)
inactive: [1] | [2] | [3] | [4] | [5] | [6] | [7] | [9]

Oc1ccc(-c2ccccc2)c(Cl)c1
active: [7] 85.4 µM
inactive: [1] | [2] | [3] | [4] | [6] | [8] | [9] | [10]

COc1ccc(-c2coc3cc(O)cc(O)c3c2=O)cc1
active: [1] 2.51 µM
inactive: [1] | [2] | [3] | [4] | [5] | [6] | [7] | [8] | [9] | [10]
